# Screens: PubChem, The Scripps Research Institute Molecular Screening Center
# A selection: hits, their analogues and other compounds. The true share with any hit is near 2.2%.
# rat GALR2 agon – agonists of rat galanin receptor 2 (GALR2). activation, % at 10 µM. 0.5% of 16,000 active. cell-based GALR2 agonist screen. AID 833; in the data active = activation above about 15%
# Luminol counter – counter-screen for Nox1 inhibitors: inhibitors of luminol chemiluminescence; inhibition, % at 6.7 µM; HRP/luminol/H2O2 chemiluminescence counterscreen; 0.4% of 16,000 active; note: reference of the scale not given here
# Nox1 inh – inhibitors of human NADPH oxidase 1 (Nox1) | 0.81% of 16,000 active | inhibition, % at 6.7 µM | HT29 cells, luminol chemiluminescence ROS | Q9Y5S8 | AID 1792
# Target sequence (Q9Y5S8 whole entry, looked up): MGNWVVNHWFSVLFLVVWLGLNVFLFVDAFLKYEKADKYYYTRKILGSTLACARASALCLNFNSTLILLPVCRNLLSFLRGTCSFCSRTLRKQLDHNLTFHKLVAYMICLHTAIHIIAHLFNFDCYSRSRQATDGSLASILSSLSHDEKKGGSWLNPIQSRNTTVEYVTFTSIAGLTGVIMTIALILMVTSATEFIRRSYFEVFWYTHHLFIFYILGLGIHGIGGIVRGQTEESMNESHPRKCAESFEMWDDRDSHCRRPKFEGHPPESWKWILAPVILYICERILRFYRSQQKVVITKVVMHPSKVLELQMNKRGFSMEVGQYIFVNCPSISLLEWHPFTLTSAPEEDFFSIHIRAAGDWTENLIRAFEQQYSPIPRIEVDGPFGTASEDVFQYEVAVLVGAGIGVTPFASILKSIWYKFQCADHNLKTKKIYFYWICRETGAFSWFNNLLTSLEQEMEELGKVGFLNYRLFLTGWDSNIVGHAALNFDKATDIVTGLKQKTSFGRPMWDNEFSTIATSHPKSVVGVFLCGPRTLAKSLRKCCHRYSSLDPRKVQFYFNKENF
# PME-1 Maybridge – inhibitors of human PME-1 in Maybridge library | Q9Y570 | recombinant PME-1, FP-Rh probe fluorescence polarization | inhibition, % at 9 µM | 0.5% of 16,000 active | AID 2291; in the data active = inhibition above about 30%
# Numbers without * were called inactive. Cut-off read from the data, not from the text of the source, unless noted: active = inhibition above about 75%; inactive = the rest.
SMILES,rat GALR2 agon,Luminol counter,Nox1 inh,PME-1 Maybridge
CCOC(=O)c1sc(N2CCCCC2)c2c1CC(C)(C)CC2=O,0.9,-5.3,10.1,3.5
O=C(O)CSCC(=O)Nc1cccc2c1CCCC2,24.4*,3.8,-31.2,-1.5
O=S(=O)(Nc1ccc(N2CCCCC2)cc1)c1cc(Cl)sc1Cl,-4.7,68.3,102.1*,6.7
CC1CC(=O)N(C)c2ccccc2S1(=O)=O (configuration not stated),-3.1,1.8,-15.7,-4.8
CCOC(=O)Cn1c(=O)c2ccsc2c2c(C#N)c(SC)sc21,139.3*,-0.3,-41.0,3.7
Cc1ccc(S(=O)(=O)NC(=O)Nc2c(C)n(C)n(-c3ccccc3)c2=O)cc1,-5.0,-4.1,92.4*,5.6
OCCN1CCN(c2nccc(C(F)(F)F)n2)CC1,-1.3,-3.2,15.1,3.5
N#CC1(NNC2(C#N)CCCCC2)CCCCC1,-6.0,-1.6,-35.8,0.7
Cc1c(C(=O)NNc2cc(C(F)(F)F)ccc2Cl)n(C)oc1=O,-4.9,0.9,-78.8,-2.3
O=S(=O)(O)c1ccc2[nH]c(=S)[nH]c2c1,60.3*,7.4,-69.3,3.2
CNC(=S)NNC(=O)c1c(C)nc2cc(C)ccn12,-4.7,24.4,96.6*,5.1
CCC(=O)Nc1cnc(OC)c(C(F)(F)F)c1,-5.5,-3.4,23.7,-8.9
O=C(O)CSCC(=O)Nc1cccc(F)c1C(=O)O,-5.8,-5.8,-10.8,3.8
COc1cc(C(=O)Oc2c(Cl)cc(Cl)cc2/C=N/NC(N)=S)cc(OC)c1OC,-7.7,2.1,-47.7,33.7*
O=C(NNc1c([N+](=O)[O-])cc(C(F)(F)F)cc1[N+](=O)[O-])c1ccco1,-7.8,-0.3,89.4*,1.7
COc1cccc(Cc2n[nH]c(=S)n2-c2ccc(Cl)cc2)c1,-5.7,99.0*,22.7,4.4
CC(C)(C)OC(=O)NCc1n[nH]c(=S)n1C1CC1,-5.2,17.0,5.9,-2.1
CS(=O)(=NS(=O)(=O)c1ccc(Cl)cc1)c1ccccc1 (configuration not stated),-0.1,11.7,2.1,41.1*
COc1ccc(OC)c(Sc2ccc([N+](=O)[O-])cn2)c1,-0.4,-6.0,-8.3,2.2
FC(F)(F)c1cc(-c2nsc(N3CCOCC3)n2)cc(C(F)(F)F)c1,21.8*,0.8,-35.5,1.0
CCCc1cnc(Oc2ncnc3cc(Cl)ccc23)nc1,-4.3,0.0,-37.6,3.5
O=c1cc(Nc2ccc(OC(F)(F)F)cc2)c2ccccc2o1,-12.7,-8.8,3.2,54.5*
O=C1c2ccc3ccccc3c2-c2cccc3cccc1c23,-7.0,1.0,-21.7,39.8*
CCOC(=O)c1sc(N/N=C/c2cccs2)c2c1CC(C)(C)CC2=O,19.3*,2.6,55.9,12.6
Oc1c(Cl)cc(Cl)cc1/C=N/NC(=S)NC1CC2CCC1C2 (configuration not stated),51.0*,1.2,-10.0,8.5
SMILES,rat GALR2 agon,Luminol counter,Nox1 inh,PME-1 Maybridge
COc1ccc2[nH]c(=S)[nH]c2c1,-2.7,28.2,-25.8,1.6
CSc1c(C#N)c(N)[nH]c(=S)c1C#N,-5.2,-4.8,0.0,-3.0
CCSc1ccc2c3c(cccc13)C(=O)N(Cc1ccccc1)C2=O,128.0*,-0.7,19.7,-5.0
O=C(c1cccs1)N1CCc2ccccc2C1,34.0*,-5.5,18.0,5.8
Cc1csc(SCC(=O)NNS(=O)(=O)c2cc(C(F)(F)F)cc(C(F)(F)F)c2)n1,-3.4,2.1,-38.4,-3.2
Cc1cc(S(=O)(=O)Cc2ccc(NC(=O)C(Cl)(Cl)Cl)cc2)c(C)cc1Cl,16.3*,0.8,-15.3,-1.5
Cc1cc(=O)oc2cc(OS(=O)(=O)c3cc(C(F)(F)F)cc(C(F)(F)F)c3)c(Cl)cc12,-8.7,2.0,-22.5,1.1
Cc1ccc(-n2cc(-c3cccs3)nc2SCc2n[nH]c(=S)n2Cc2ccccc2)cc1,-4.1,-3.0,19.8,0.9
N#Cc1c(NCc2cccs2)ccc([N+](=O)[O-])c1NCc1cccs1,-10.6,2.2,-32.6,5.4
CSc1ccc(/C=C/c2onc(C)c2[N+](=O)[O-])s1,-15.3,10.6,-61.7,63.6*
Cc1c(C(=O)Oc2cccc(C(F)(F)F)c2)n(C)oc1=O,56.3*,-0.4,-44.0,-0.9
O=C(Oc1cccc2c1C(=O)C=CC2=O)c1ccccc1,-3.4,7.6,40.5,34.5*
Nc1cc(S(=O)(=O)O)c(N)c2c1C(=O)c1ccccc1C2=O,-7.9,-16.4,0.4,98.6*
CC(C)(C)OC(=O)NCc1n[nH]c(=S)n1-c1ccccc1,-3.9,97.4*,19.1,1.4
CCC(CO)Nc1nc2c([nH]1)c(=O)n(C)c(=O)n2C (configuration not stated),-5.1,-6.6,93.7*,0.5
S=c1[nH]c(=S)c2ccccc2[nH]1,-6.3,77.1*,-68.4,1.0
Cc1c(C)c(C)c(CSCc2n[nH]c(=S)n2-c2ccc(F)cc2)c(C)c1C,-3.1,-1.4,2.2,5.8
CC(=O)CSc1nsc(SCC(C)=O)c1C#N,-7.7,34.3,0.0,1.3
Cc1ccc(C)c2c1C(=O)c1ccccc1C2=O,-4.0,-0.9,-4.3,3.7
NS(=O)(=O)c1ccc(N/N=C2\CSCc3ccccc32)c([N+](=O)[O-])c1,-6.1,34.6,22.3,8.7
COc1ccc(-c2[nH]ncc2/C=N/NC(=O)c2cccc([N+](=O)[O-])c2)cc1,-6.0,-2.0,-28.0,-5.0
CCC(=O)Nc1ccc2c(c1)N(CC)C(C)(C)CC2C (configuration not stated),-4.0,-17.2,93.4*,5.1
CCCCCCSc1n[nH]c(=S)s1,-5.2,96.3*,15.0,6.1
N#CCCN(Cc1cccs1)C(=O)c1cccs1,-5.1,2.7,-49.1,-0.2
CCOC(=O)CSc1sc(C(=O)OCC)c(-c2cccs2)c1C#N,1.6,1.4,-57.8,-7.7
SMILES,rat GALR2 agon,Luminol counter,Nox1 inh,PME-1 Maybridge
COc1ccc2c(c1)OC(c1ccccc1)CC2=O (configuration not stated),-4.9,-7.6,23.6,19.2
Cc1cc(C)c2c(N)c(C(N)=O)sc2n1,-3.0,2.9,-28.1,-3.1
CC(C)(C)OC(=O)Nc1nnc(C(F)(F)C(F)(F)C(F)(F)F)s1,-2.6,-4.1,2.3,0.6
CCOc1cc(N2CCOCC2)c(OCC)cc1NS(=O)(=O)c1ccccc1,-2.8,15.4,102.7*,17.2
Cc1ccc(-n2cc(-c3cccs3)[nH]c2=S)cc1,-3.7,-7.5,8.8,10.4
COc1cc(NC(=O)Nc2ccc(Cl)cc2)c(-n2c(C)ccc2C)cc1OC,-3.8,3.8,-2.8,73.8*
O=[N+]([O-])c1cc(C(F)(F)F)cc([N+](=O)[O-])c1Sc1ncc2ccccn12,5.2,1.0,102.3*,2.0
CSc1sc(C(=O)NCC2CC2)cc1S(=O)(=O)C(C)C,17.1*,1.3,-20.5,3.9
Cc1noc(C)c1S(=O)(=O)N(Cc1ccccc1)C(C)C,47.0*,0.1,-22.3,-44.2
COc1cc(CCc2nnc(-c3cccs3)o2)cc(OC)c1OC,-2.8,-2.0,0.0,1.8
CCn1c(-c2cccs2)n[nH]c1=S,-0.2,100.3*,47.4,-2.9
N#Cc1c(N)sc2c1CCc1ccccc1-2,-3.8,0.5,103.4*,15.1
O=C(Nc1ccc([N+](=O)[O-])o1)O/N=C/c1ccc([N+](=O)[O-])s1,-9.1,-1.0,13.8,-5.0
CN1CCN(C(=O)CCc2nc(-c3ccccn3)no2)CC1,-3.2,-4.3,20.5,5.8
CCOC(=O)N/N=C/c1cccs1,-7.5,3.6,-19.3,-5.0
